The whole screen tested about 5,500 compounds, of which about 2,000 (36%) were called active. Roughly 18% stayed inconclusive and do not appear here. Cut-off read from the data, not from the text of the source: active = normalized growth mostly below about 0.91 (no sharp cut-off); inconclusive = no clear call, values can overlap the other calls; inactive = mostly above about 0.92. Some of the results follow.
Assay: chemical genetic growth profiling, strain panel (AID 1159580);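 note: tested at 20 µM; growth read once vehicle control cultures reached saturation at 30 °C; 1 = growth at the plate median or of vehicle wells; lower values mean less growth of the strain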
Settings: growth OD

Measured: normalized growth

Nc1ccc(S(=O)(=O)Nc2ncccn2)cc1
inactive: S. cerevisiae deletion strains, locus YJR066W, strain TOR1, hits give low values 0.92 | S. cerevisiae deletion strains, locus YJR075W, strain HOC1, hits give low values 0.992 | S. cerevisiae deletion strains, locus YKL009W, strain mrt4, hits give low values 1.01 | S. cerevisiae deletion strains, locus YKL068W, hits give low values 0.989 | S. cerevisiae deletion strains, locus YKL085W, strain MDH1 (second series), hits give low values 0.996 | S. cerevisiae deletion strains, locus YKL085W, strain MDH1, hits give low values 0.996 | S. cerevisiae deletion strains, locus YKL160W, strain elf1, hits give low values 1.01 | S. cerevisiae deletion strains, locus YKL190W, strain CNB1, hits give low values 0.989 | S. cerevisiae deletion strains, locus YKR001C, strain vps1, hits give low values 1 | S. cerevisiae deletion strains, locus YKR026C, strain gcn3, hits give low values 0.966 | S. cerevisiae deletion strains, locus YKR091W, strain srl3, hits give low values 0.978 | S. cerevisiae deletion strains, locus YLL001W, strain dnm1, hits give low values 0.977 | S. cerevisiae deletion strains, locus YLL026W, hits give low values 0.999 | S. cerevisiae deletion strains, locus YLL041C, strain sdh2, hits give low values 0.997 | S. cerevisiae deletion strains, locus YLR027C, strain aat2, hits give low values 0.983 | S. cerevisiae deletion strains, locus YLR039C, strain RIC1, hits give low values 0.999 | S. cerevisiae deletion strains, locus YLR058C, strain SHM2, hits give low values 0.976 | S. cerevisiae deletion strains, locus YLR102C, strain apc9, hits give low values 0.993 | S. cerevisiae deletion strains, locus YLR113W, strain HOG1, hits give low values 0.973 | S. cerevisiae deletion strains, locus YLR221C, strain rsa3, hits give low values 0.968 | S. cerevisiae deletion strains, locus YLR258W, strain gsy2, hits give low values 0.98 | S. cerevisiae deletion strains, locus YLR262C, strain YPT6 (second series), hits give low values 0.981 | S. cerevisiae deletion strains, locus YLR262C, strain YPT6, hits give low values 0.974 | S. cerevisiae deletion strains, locus YLR268W, strain sec22, hits give low values 1.05 | S. cerevisiae deletion strains, locus YLR320W, strain mms22, hits give low values 0.982 | S. cerevisiae deletion strains, locus YLR330W, strain CHS5, hits give low values 0.994 | S. cerevisiae deletion strains, locus YLR342W, strain FKS1 (second series), hits give low values 1.01 | S. cerevisiae deletion strains, locus YLR342W, strain FKS1, hits give low values 0.992 | S. cerevisiae deletion strains, locus YLR357W, strain rsc2, hits give low values 0.939 | S. cerevisiae deletion strains, locus YLR370C, strain arc18, hits give low values 0.982 | S. cerevisiae deletion strains, locus YLR384C, strain iki3, hits give low values 0.994 | S. cerevisiae deletion strains, locus YLR418C, strain cdc73, hits give low values 0.997 | S. cerevisiae deletion strains, locus YML016C, strain PPZ1, hits give low values 0.988 | S. cerevisiae deletion strains, locus YML032C, strain rad52, hits give low values 1.01 | S. cerevisiae deletion strains, locus YML120C, strain ndi1, hits give low values 0.969 | S. cerevisiae deletion strains, locus YML124C, strain tub3, hits give low values 1 | S. cerevisiae deletion strains, locus YMR058W, strain fet3, hits give low values 1.01 | S. cerevisiae deletion strains, locus YMR078C, strain ctf18, hits give low values 0.985 | S. cerevisiae deletion strains, locus YMR125W, strain sto1, hits give low values 0.955 | S. cerevisiae deletion strains, locus YMR129W, hits give low values 0.983 | S. cerevisiae deletion strains, locus YMR205C, strain PFK2, hits give low values 0.985 | S. cerevisiae deletion strains, locus YMR223W, strain ubp8, hits give low values 0.976 | S. cerevisiae deletion strains, locus YMR231W, strain pep5, hits give low values 0.979 | S. cerevisiae deletion strains, locus YMR307W, strain GAS1, hits give low values 1 | S. cerevisiae deletion strains, locus YNL067W, strain RPL9B, hits give low values 0.99 | S. cerevisiae deletion strains, locus YNL071W, strain lat1, hits give low values 0.969 | S. cerevisiae deletion strains, locus YNL153C, strain GIM3, hits give low values 0.987 | S. cerevisiae deletion strains, locus YNL183C, strain NPR1, hits give low values 0.942 | S. cerevisiae deletion strains, locus YNL209W, strain ssb2, hits give low values 0.967 | S. cerevisiae deletion strains, locus YNL233W, strain BNI4, hits give low values 0.994 | S. cerevisiae deletion strains, locus YNL248C, strain rpa49, hits give low values 0.974 | S. cerevisiae deletion strains, locus YNL250W, strain rad50, hits give low values 1 | S. cerevisiae deletion strains, locus YNL271C, strain bni1, hits give low values 0.998 | S. cerevisiae deletion strains, locus YNL298W, strain CLA4, hits give low values 1 | S. cerevisiae deletion strains, locus YNL307C, strain MCK1, hits give low values 1 | S. cerevisiae deletion strains, locus YNL322C, strain KRE1 (second series), hits give low values 0.959 | S. cerevisiae deletion strains, locus YNR049C, strain mso1, hits give low values 0.98 | S. cerevisiae deletion strains, locus YNR052C, strain pop2, hits give low values 0.995 | S. cerevisiae deletion strains, locus YOL006C, strain TOP1, hits give low values 0.968 | S. cerevisiae deletion strains, locus YOL012C, strain htz1 1.31 | S. cerevisiae deletion strains, locus YOL147C, strain pex11, hits give low values 1 | S. cerevisiae deletion strains, locus YOR001W, strain rrp6, hits give low values 0.948 | S. cerevisiae deletion strains, locus YOR061W, strain CKA2, hits give low values 0.968 | S. cerevisiae deletion strains, locus YOR069W, strain VPS5, hits give low values 1 | S. cerevisiae deletion strains, locus YOR070C, strain gyp1, hits give low values 0.991 | S. cerevisiae deletion strains, locus YOR080W, strain dia2, hits give low values 0.972 | S. cerevisiae deletion strains, locus YOR083W, strain WHI5, hits give low values 0.964 | S. cerevisiae deletion strains, locus YOR106W, strain vam3, hits give low values 0.981 | S. cerevisiae deletion strains, locus YOR136W, strain idh2, hits give low values 0.983 | S. cerevisiae deletion strains, locus YOR144C, strain elg1, hits give low values 0.996 | S. cerevisiae deletion strains, locus YOR184W, strain ser1, hits give low values 0.994 | S. cerevisiae deletion strains, locus YOR231W, strain MKK1, hits give low values 0.978 | S. cerevisiae deletion strains, locus YOR265W, strain rbl2, hits give low values 1.02 | S. cerevisiae deletion strains, locus YOR270C, strain vph1, hits give low values 0.919 | S. cerevisiae deletion strains, locus YOR290C, strain snf2, hits give low values 0.974 | S. cerevisiae deletion strains, locus YOR316C, strain cot1, hits give low values 0.984 | S. cerevisiae deletion strains, locus YPL051W, strain arl3, hits give low values 1.01 | S. cerevisiae deletion strains, locus YPL055C, strain LGE1, hits give low values 0.939 | S. cerevisiae deletion strains, locus YPL078C, strain atp4, hits give low values 0.992 | S. cerevisiae deletion strains, locus YPL106C, strain sse1, hits give low values 0.983 | S. cerevisiae deletion strains, locus YPL240C, strain hsp82, hits give low values 0.99 | S. cerevisiae deletion strains, locus YPL241C, strain CIN2, hits give low values 0.996 | S. cerevisiae deletion strains, locus YPL256C, strain CLN2, hits give low values 0.968 | S. cerevisiae deletion strains, locus YPR119W, strain clb2, hits give low values 0.983 | S. cerevisiae deletion strains, locus YPR141C, strain kar3, hits give low values 0.983 | S. cerevisiae deletion strains, locus YPR163C, strain tif3, hits give low values 1 | S. cerevisiae deletion strains, locus YPR167C, strain met16, hits give low values 0.989 | S. cerevisiae deletion strains, strain wtn01, hits give low values 1.01 | S. cerevisiae strains, strain wild type, hits give low values 0.988

— PubChem BioAssay AID1159580 (chemical genetic matrix, 2015)
